Sampled rows, rich in hits. Any-hit rate of the full collection: about 3.1%.
luminol inh ctr = counter-screen for Nox1 inhibitors: inhibitors of luminol chemiluminescence; HRP/luminol/H2O2 chemiluminescence counterscreen; inhibition, % at 6.7 µM; 16,000 tested, 0.4% active; AID 1823, 2009; further: reference of the scale not given here
S1P1 agonist = activates the human S1P1 receptor. S1P1 agonist cell-based reporter assay. activation, % at 4.5 µM. 16,000 tested, 1.5% active; in the data active means activation above about 80%
NOTCH agonist = agonists of NOTCH signaling. activation, % at 2.5 µM. AID 434982, 2010. NOTCH signaling luciferase reporter cells, luminescence. 15,000 tested, 0.4% active; in the data active means activation above about 2.2%
Nox1 inh = inhibitors of human NADPH oxidase 1 (Nox1); 16,000 tested, 0.81% active; Q9Y5S8; HT29 cells, luminol chemiluminescence ROS; inhibition, % at 6.7 µM
Target sequence (Q9Y5S8 whole entry, looked up): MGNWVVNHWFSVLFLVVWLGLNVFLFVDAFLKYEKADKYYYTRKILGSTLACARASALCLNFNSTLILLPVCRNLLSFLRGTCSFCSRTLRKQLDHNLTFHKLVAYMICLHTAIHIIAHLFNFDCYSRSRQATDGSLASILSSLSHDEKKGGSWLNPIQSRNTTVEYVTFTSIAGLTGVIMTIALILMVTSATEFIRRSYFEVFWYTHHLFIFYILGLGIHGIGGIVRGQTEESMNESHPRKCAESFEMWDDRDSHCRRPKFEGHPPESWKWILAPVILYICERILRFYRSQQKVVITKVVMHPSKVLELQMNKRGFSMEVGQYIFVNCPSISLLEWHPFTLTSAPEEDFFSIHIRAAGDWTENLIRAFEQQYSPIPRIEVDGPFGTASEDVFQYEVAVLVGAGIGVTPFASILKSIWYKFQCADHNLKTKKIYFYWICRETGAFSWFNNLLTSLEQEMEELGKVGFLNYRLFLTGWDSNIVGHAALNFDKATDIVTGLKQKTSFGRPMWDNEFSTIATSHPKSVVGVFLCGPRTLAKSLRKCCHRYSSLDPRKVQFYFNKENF
An asterisk follows results filed as active. Unless noted, no stated cut-off is given here; in the data, active means inhibition above about 75%; inactive means the rest.

`CC1CN(c2ccc(NC(=O)c3ccco3)cc2C(=O)O)CC(C)O1` (stereo unspecified) gave luminol inh ctr -0.5, S1P1 agonist -1.3, NOTCH agonist 1.6 and Nox1 inh -5.6.
`COc1ccc(CNC(=S)NCCCO)cc1` gave luminol inh ctr 98.2*, S1P1 agonist -9.2, NOTCH agonist -0.5 and Nox1 inh -51.2.
`CCOC(=O)c1cc(NC(=O)Nc2cccc(Cl)c2)ccc1Oc1cncc(Cl)c1` gave luminol inh ctr -3.5, S1P1 agonist 80.1*, NOTCH agonist 1.7 and Nox1 inh 6.5.
Screening COCCOc1ccc(NC(=O)c2ccc(Cl)cc2)cc1 returned luminol inh ctr -2.5, S1P1 agonist 1.0, NOTCH agonist 0.9 and Nox1 inh 0.0.
COC(=O)c1cc(NC(=O)c2c(-c3c(Cl)cccc3Cl)noc2C)ccc1N1CCOCC1 was read as luminol inh ctr -1.4, S1P1 agonist -1.1, NOTCH agonist -0.4 and Nox1 inh -14.2.
O=S(=O)(Nc1ccccc1C(F)(F)F)c1ccc(-c2ccccn2)s1 was read as luminol inh ctr -0.7, S1P1 agonist 15.0 and Nox1 inh 0.0.
CCC(=O)N1c2cc(Cl)ccc2-n2c(nn(C(=O)CC)c2=O)N1C(=O)CC was read as luminol inh ctr 1.8, S1P1 agonist 20.6, NOTCH agonist -0.9 and Nox1 inh 88.5*.
`O=C(CSc1nnc(-c2ccc(C(F)(F)F)cc2)o1)c1ccc(F)cc1` gave luminol inh ctr -0.4, S1P1 agonist -4.7, NOTCH agonist -0.3 and Nox1 inh -18.9.
Screening O=C1NCCN1CCNS(=O)(=O)c1ccc(S(=O)(=O)c2ccccc2)s1 returned luminol inh ctr 3.0, S1P1 agonist 83.5*, NOTCH agonist -1.0 and Nox1 inh -61.3.
For N/C(=N\S(=O)(=O)c1ccc(Cl)c(Cl)c1)c1ccc(Cl)cc1 the results were luminol inh ctr 4.0, S1P1 agonist -10.4, NOTCH agonist -0.5 and Nox1 inh -57.6.
Screening COC(=O)CC(CC(=O)OC)(c1cc(C)c(O)c(C)c1)c1cc(C)c(O)c(C)c1 returned luminol inh ctr 77.5*, S1P1 agonist 4.4, NOTCH agonist -0.6 and Nox1 inh 21.1.
C/C(O)=C(/C#N)c1nc(C(C)(C)C)cs1 was read as luminol inh ctr 10.1, S1P1 agonist 1.4, NOTCH agonist -1.0 and Nox1 inh -62.3.
`CCOC(=O)C1CCN(C(=O)Nc2c(-c3ccccc3)noc2C)CC1` gave luminol inh ctr -0.1, S1P1 agonist -6.4, NOTCH agonist 2.7* and Nox1 inh -15.8.
Screening N#C/C(=C\c1ccc(OCc2ccccc2)cc1)C(=O)O returned luminol inh ctr -2.8, S1P1 agonist 12.7, NOTCH agonist 0.0 and Nox1 inh 15.5.
Cc1[nH]c2ccccc2c1CCC#N was read as luminol inh ctr -3.2, S1P1 agonist 5.2, NOTCH agonist 0.4 and Nox1 inh 21.9.
N=C(N)SCc1csc2ccccc12 was read as luminol inh ctr -5.8, S1P1 agonist 19.7, NOTCH agonist 2.4* and Nox1 inh 23.7.
Screening CC1CN(c2ccc(NS(=O)(=O)c3ccccc3)cc2C(=O)O)CC(C)O1 (stereo unspecified) returned luminol inh ctr 40.7, S1P1 agonist -9.6, NOTCH agonist -0.4 and Nox1 inh 83.8*.
CSc1nccc(-c2ccc(S(=O)(=O)Nc3cc(C(F)(F)F)cc(C(F)(F)F)c3)s2)n1 was read as luminol inh ctr -0.5, S1P1 agonist 87.5*, NOTCH agonist 0.3 and Nox1 inh -10.8.
`S=c1[nH]nc(Cc2ccsc2)n1Cc1ccccc1` gave luminol inh ctr 92.6*, S1P1 agonist -9.0, NOTCH agonist 0.4 and Nox1 inh 20.9.
`CCn1cc(C(=O)O)c(=O)c2cc(Cl)ccc21` gave luminol inh ctr 2.8, S1P1 agonist -30.2, NOTCH agonist -0.6 and Nox1 inh 0.0.
CC(=O)c1ccc(OC(=O)/C=C/c2ccc(OC(F)(F)F)cc2)cc1 was read as luminol inh ctr -0.1, S1P1 agonist -3.6, NOTCH agonist -0.6 and Nox1 inh -31.4.
Cc1nc(C)c(-c2nnc(-c3ccc(C(F)(F)F)cc3)o2)s1 was read as luminol inh ctr -2.8, S1P1 agonist 88.3*, NOTCH agonist 0.2 and Nox1 inh -28.2.
O=[N+]([O-])c1cc(Cl)c(N2CCOCC2)cc1N1CCOCC1 was read as luminol inh ctr 6.7, S1P1 agonist -17.5, NOTCH agonist 6.3* and Nox1 inh -73.7.
FC(F)(F)c1ccc2c(c1)Nc1ccccc1S2 was read as luminol inh ctr 10.3, S1P1 agonist -7.4 and Nox1 inh 101.5*.
`CCOC(=O)c1cnn(-c2ccccc2)c1NC(=O)Nc1cccc(Cl)c1` gave luminol inh ctr -7.4, S1P1 agonist -7.0, NOTCH agonist -4.9 and Nox1 inh 1.3.
Cc1csc2ncnc(NCCc3ccc(Cl)cc3)c12 was read as luminol inh ctr -4.0, S1P1 agonist 101.5*, NOTCH agonist -6.2 and Nox1 inh 8.2.
Screening Cc1sc(-c2ccccc2)nc1CC(=O)NNC(=O)c1cccc(OC(F)(F)F)c1 returned luminol inh ctr 4.0, S1P1 agonist 20.0, NOTCH agonist 2.5* and Nox1 inh -46.8.
`CSc1sc(C(=O)NNC(=O)Nc2ccc(Cl)cc2)c2c1C1(CCC2)SCCS1` gave luminol inh ctr -2.0, S1P1 agonist -13.2, NOTCH agonist 0.1 and Nox1 inh 10.8.
Screening COC(=O)c1ccccc1C(=O)c1cc(C)c(O)c(C)c1 returned luminol inh ctr -10.8, S1P1 agonist 4.4, NOTCH agonist -0.1 and Nox1 inh -0.5.
`Cc1ccccc1/C(N)=N/OC(=O)c1ccc(C(C)(C)C)s1` gave luminol inh ctr -4.2, S1P1 agonist 102.6*, NOTCH agonist 0.1 and Nox1 inh 12.1.
`FC(F)(F)c1nnc(Nc2cccnc2)s1` gave luminol inh ctr -0.9, S1P1 agonist -8.4, NOTCH agonist 4.5* and Nox1 inh -81.6.
`NC(=O)c1cccc(CSCc2csc3ccccc23)c1` gave luminol inh ctr -2.9, S1P1 agonist -3.3, NOTCH agonist -0.4 and Nox1 inh -14.1.
Screening O=C(Nc1ccc(N2CCN(c3ncccc3C(F)(F)F)CC2)nc1)Nc1ccc(F)cc1F returned luminol inh ctr -0.4, S1P1 agonist 18.9, NOTCH agonist -0.4 and Nox1 inh 23.9.
O=C(Nc1nccs1)c1ccncc1 was read as luminol inh ctr -1.8, S1P1 agonist -4.1, NOTCH agonist -1.0 and Nox1 inh -14.4.
`Cc1nc(-c2ccccc2)sc1C(=O)NNC(=O)c1cccc2ccccc12` gave luminol inh ctr 5.8, S1P1 agonist -2.7, NOTCH agonist 0.4 and Nox1 inh -32.9.
`COC(=O)c1cc(NC(=S)NC(=O)c2ccccc2)ccc1N1CCOCC1` gave luminol inh ctr 7.1, S1P1 agonist 88.0*, NOTCH agonist -0.5 and Nox1 inh -23.9.
O=C(/C(=C/C(=O)c1cccs1)c1ccccc1)c1ccccc1 was read as luminol inh ctr 3.1, S1P1 agonist 32.6, NOTCH agonist -0.4 and Nox1 inh -32.6.

Source: PubChem BioAssay (The Scripps Research Institute Molecular Screening Center)
